Screening data from PubChem BioAssay.
D2 ag-1: activates the human D2 dopamine receptor; 340,000 compounds, 0.53% hits; P14416; activation, % at 2 µM; HEK293 T-REx D2 cells, calcium flux agonist mode;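 active = activation over 3 SD above normal in the single-dose calcium agonist read, cut at about 30% in these data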; note: 0% is about no effect
Target sequence (P14416 whole entry, looked up): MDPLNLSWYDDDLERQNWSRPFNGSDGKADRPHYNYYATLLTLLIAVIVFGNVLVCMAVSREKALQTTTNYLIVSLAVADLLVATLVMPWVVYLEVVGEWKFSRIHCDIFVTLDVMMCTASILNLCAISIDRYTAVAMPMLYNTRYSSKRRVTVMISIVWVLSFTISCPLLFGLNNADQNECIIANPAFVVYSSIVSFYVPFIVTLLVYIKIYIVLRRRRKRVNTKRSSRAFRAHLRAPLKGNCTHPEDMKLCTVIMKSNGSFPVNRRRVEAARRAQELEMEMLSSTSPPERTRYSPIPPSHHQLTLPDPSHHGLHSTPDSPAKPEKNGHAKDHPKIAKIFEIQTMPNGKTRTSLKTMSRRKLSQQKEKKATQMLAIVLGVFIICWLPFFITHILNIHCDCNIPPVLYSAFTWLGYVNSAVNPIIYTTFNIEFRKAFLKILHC
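In this primary screen, compounds producing a positive calcium signal within 180 s of addition to tetracycline-induced, force-coupled HEK293 Trex D2 cells are flagged; cells are dye-loaded with a no-wash calcium kit beforehand.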
D2 PAM-1: human D2 receptor positive allosteric modulation | P14416 | DiscoveRx D2 beta-arrestin cells, luminescence, 90 min; 100% = 57 uM dopamine signal | potentiation, % (concentration not given with the values) | 360,000 compounds, 0.23% hits | AID 624464; in the data active = potentiation above about 50%
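D2 cells co-treated with compound plus 50 nM dopamine (EC20) for 90 min at 37 deg C to detect potentiation. Beta-arrestin recruitment was read as enzyme-fragment luminescence after 1 h at ambient temperature. Full response was set by 57 uM dopamine.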
D2 ag-2: agonists of human D2 dopamine receptor (beta-arrestin) | DiscoveRx PathHunter D2 beta-arrestin, luminescence, 90 min; 100% = 57 uM dopamine signal | activation, % (concentration not given with the values) | 360,000 compounds, 0.084% hits; in the data active = activation above about 40%
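DiscoveRx PathHunter D2 beta-arrestin cells (2,100/well) attached overnight, then compound-stimulated 90 min at 37 C in HBSS/10 mM HEPES/0.1% Tween-20 buffer; beta-galactosidase complementation read by luminescence after 1 h at ambient temperature. Dopamine 57 uM final (EC100) as control.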
D2 antagonist: antagonizes the human D2 dopamine receptor | P14416 | HEK293 TREx D2 cells, calcium flux, dopamine EC80 | inhibition, % at 10 µM | 340,000 compounds, 2% hits; in the data active = inhibition above about 30%; inactive = below that, where a call was filed; note: 0% is about no effect
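HEK293 T-REx D2 cells, tet-induced, calcium dye no-wash. Cpd pintool add, 180 s kinetic, then EC80 DA, 180 s kinetic. Ca flux read.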
D2 PAM-2: positive allosteric modulators of human D2 dopamine receptor; HEK293 T-REx D2, calcium flux, EC20 dopamine potentiation; P14416; AID 485347; potentiation, % at 10 µM; 340,000 compounds, 0.34% hits;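 active = potentiation over 3 SD above the plate norm, cut at about 30% in these data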; note: 0% is about no effect
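Tetracycline-induced Hek293 Trex D2 cells, force-coupled to calcium, loaded with no-wash calcium dye. Compound added with 180 s kinetic read for agonism, then EC20 dopamine and a further 180 s read for potentiation.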
Numbers without * were called inactive. Only some compounds are listed: those with a hit (about 2.4% of all), similar ones and a draw of the others.

What do the screens show for `NC(=S)N=Nc1c(O)n(Cc2ccc(Br)cc2)c2ccccc12`?
D2 ag-1: 0; D2 PAM-1: 52*; D2 ag-2: -2; D2 antagonist: 1; D2 PAM-2: -3

How did CN1CCc2nc3sc(C(=O)Nc4ccccc4C(F)(F)F)c(N)c3cc2C1 do in these assays?
D2 PAM-2: 16

How did CCCC(=O)N1c2nc(C(C)C)nn2C2(CCCCC2)[C@@H]2CCCC[C@@H]21 do in these assays?
D2 ag-1: -2; D2 PAM-2: 0

How did COc1ccc(OCC(O)CN2CCN(c3ccc(OC)cc3)CC2)cc1 (stereo unspecified) do in these assays?
D2 ag-1: 2; D2 PAM-1: -39; D2 ag-2: -5; D2 antagonist: -6; D2 PAM-2: 8

What do the screens show for `CCOC(=O)c1ccccc1NC(=O)Cn1nnc2sc3c(c2c1=O)CCCC3`?
D2 ag-1: -1; D2 PAM-2: -11

What do the screens show for `Cc1ccc2nc(NC(=O)CSc3[nH]c(=O)ncc3C)sc2c1`?
D2 ag-1: -2; D2 PAM-2: -2

Results for CC(=O)N(C)c1ccc(OCC(O)Cn2c(C)nc3ccccc32)cc1 (stereo unspecified) ?
D2 ag-1: 0; D2 PAM-1: -7; D2 ag-2: -5; D2 antagonist: 22; D2 PAM-2: 31*

Results for Cn1c(CN2CCCC2)nc2cc(NS(=O)(=O)c3ccccc3)ccc21 ?
D2 ag-1: -1; D2 PAM-1: -30; D2 ag-2: -3; D2 antagonist: 67*; D2 PAM-2: -25

Results for CCN(CC)c1ccc2cc(C=O)c(=O)oc2c1 ?
D2 ag-1: 65*; D2 PAM-1: -13; D2 ag-2: -2; D2 antagonist: -46; D2 PAM-2: -6

What do the screens show for `CN(C)c1ccnc(Oc2ccc(Cl)cc2)c1C#N`?
D2 ag-1: 0; D2 PAM-1: -8; D2 ag-2: -2; D2 antagonist: -19; D2 PAM-2: 42*

What do the screens show for `CN1CCN(CCCNC(=O)c2cn(C)c3ccc(S(=O)(=O)N(C)C)cc3c2=O)CC1`?
D2 ag-1: 1; D2 PAM-1: -4; D2 ag-2: -1; D2 antagonist: -12; D2 PAM-2: 8

How did CC(C)[C@@H](COc1ccccc1)N1CCN(Cc2ccccc2)CCC1=O do in these assays?
D2 ag-1: -2; D2 PAM-1: 6; D2 ag-2: 3; D2 antagonist: -19; D2 PAM-2: 1

What do the screens show for `COc1cc(OC)c(C=NNC(=S)NC23CC4CC(CC(C4)C2)C3)c(OC)c1`?
D2 PAM-1: -14; D2 ag-2: -2

What do the screens show for `Cc1ccc(C(CC(=O)O)NC(=O)CN2C(=O)c3ccccc3C2=O)cc1` (stereo unspecified)?
D2 ag-1: 1; D2 PAM-1: -8; D2 ag-2: -7; D2 antagonist: 43*; D2 PAM-2: 0

Results for CCN1CCN(CC(=O)Nc2ccc(Cl)c(S(=O)(=O)N(C)C)c2)CC1 ?
D2 ag-1: -1; D2 PAM-1: -18; D2 ag-2: -4; D2 antagonist: 5; D2 PAM-2: 1

What do the screens show for `CC1CN(CCOc2ccccc2-c2ccccc2)CC(C)O1` (stereo unspecified)?
D2 ag-1: 0; D2 PAM-1: -25; D2 ag-2: -6; D2 antagonist: 71*; D2 PAM-2: -17

What do the screens show for `CC(=O)Nc1cccc(Oc2nc(NC(C)C)nc3cc(-c4ccccc4)sc23)c1`?
D2 PAM-1: -2; D2 ag-2: 1

What do the screens show for `CCCN1CCC(Oc2cccc(C(=O)NCCc3ccccc3)c2)CC1`?
D2 ag-1: 0; D2 PAM-1: -6; D2 ag-2: -3; D2 antagonist: -2; D2 PAM-2: 31*

How did COCCCNC(=O)CSc1nc2c(sc3ccccc32)c(=O)n1CCc1ccccc1 do in these assays?
D2 ag-1: 0; D2 PAM-2: 2

What do the screens show for `COCCN(C(=O)Cc1coc2cc(C)c(C)cc12)c1c(N)n(Cc2ccccc2)c(=O)[nH]c1=O`?
D2 ag-1: 0; D2 PAM-1: -6; D2 ag-2: 0; D2 antagonist: 4; D2 PAM-2: 1

What do the screens show for `CC(C)COc1ccc(-c2nnc(-c3ccco3)o2)cc1`?
D2 ag-1: -1; D2 PAM-1: -11; D2 ag-2: -1; D2 antagonist: 28; D2 PAM-2: 30*

How did CC(C)C[C@H](NC(=O)N1CCN(c2ccccc2)CC1)C(=O)O do in these assays?
D2 PAM-1: 0; D2 ag-2: 2

Results for c1ccc(-c2csc3nnc(SCc4ccc5c(c4)OCCO5)n23)cc1 ?
D2 ag-1: 1; D2 PAM-1: -7; D2 ag-2: -3; D2 antagonist: 10; D2 PAM-2: 43*

Results for CNc1nc(C)nc(N/N=C/c2ccccc2)n1 ?
D2 ag-1: 12; D2 PAM-1: -5; D2 ag-2: 10; D2 antagonist: 42*; D2 PAM-2: -2

Results for O=C(Nc1cccc(-c2nc3ccccc3s2)c1)c1ccc2c(c1)OCO2 ?
D2 ag-1: 1; D2 PAM-1: -13; D2 ag-2: 0; D2 antagonist: -7; D2 PAM-2: -10

How did CCN1CCc2nc(NC(=O)c3ccccc3)sc2C1 do in these assays?
D2 ag-1: 1; D2 PAM-1: 7; D2 ag-2: -4; D2 antagonist: -25; D2 PAM-2: 15

What do the screens show for `O=C1C2CCCCN2C(=O)N1CCCCN1CCN(c2ccccc2Oc2ccccc2)CC1` (stereo unspecified)?
D2 ag-1: 0; D2 PAM-1: -5; D2 ag-2: -7; D2 antagonist: 84*; D2 PAM-2: -15

Results for COc1cc2ccccc2cc1C(=O)Nc1ccc2oc(=O)ccc2c1 ?
D2 ag-1: 0; D2 PAM-1: -6; D2 ag-2: 0; D2 antagonist: 8; D2 PAM-2: 3

What do the screens show for `O=C(O)c1cccc(CN2C(=O)S/C(=C/c3cccc([N+](=O)[O-])c3)C2=O)c1`?
D2 ag-1: 0; D2 PAM-1: 2; D2 ag-2: -1; D2 antagonist: 34*; D2 PAM-2: 4

Results for COc1ccc(C(CC(=O)O)NC(=O)C2CCCCC2)cc1 (stereo unspecified) ?
D2 ag-1: 1; D2 PAM-1: -3; D2 ag-2: -2; D2 antagonist: 14; D2 PAM-2: 8

Results for O=C1CC(c2nc3ccccc3[nH]2)CN1c1cccc(C(F)(F)F)c1 (stereo unspecified) ?
D2 ag-1: 1; D2 PAM-1: -8; D2 ag-2: -1; D2 antagonist: 33*; D2 PAM-2: -5

What do the screens show for `COC(=O)c1[nH]c2cc(C)ccc2c1NC(=O)CN1CCN(c2ccccc2OC)CC1`?
D2 ag-1: 0; D2 PAM-1: -35; D2 ag-2: -4; D2 antagonist: 70*; D2 PAM-2: -20

Results for C=CCNC(=O)CN1C2CCCC1CC(NC(=O)c1ccccc1C)C2 (stereo unspecified) ?
D2 ag-1: 0; D2 PAM-1: -20; D2 ag-2: -2; D2 antagonist: -24; D2 PAM-2: 41*
